# From PubChem
# Nrf2 inh – inhibitors of Nrf2 signaling. Potency, µM (series often up to 46 µM), inactives show top-dose activity change, negative = inhibition, usual class: inhibitors. 360,000 tested, 2.1% active. A549 ARE-Fluc reporter, luciferase luminescence, 18-24 h; further: on the % scale 0 is the no-effect control and ±100 the full control effect; nearly all actives have a fitted effect of over 60% in size
#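 Concentration-response testing used A549 ARE_Fluc cells at 5000 cells/well. Following an 18-24 h compound incubation, viability was read by fluorescence (Ex 405/Em 525) and luciferase output by luminescence.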
# Nrf2 ARE act – Nrf2 pathway activation; AREc32 ARE-luciferase reporter (MCF7-derived line), luminescence, 24 h; Potency, µM (top dose mostly 46.1 µM), for the others: at the top dose activation, usual class: activators; 410,000 tested, 0.31% active; further: % of control where 0% means no effect; nearly all actives have a fitted effect of over 65% in size
#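 Reporter line AREc32 (ARE-Fluc), seeded overnight in OPTI-MEM with 5% FBS; compound pin-transferred, 24 hr at 37 deg C, 5% CO2; luminescent read-out.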
# A549 tox – counter-screen for Nrf2 inhibitors: cytotoxicity in A549 cells; A549 ARE-Fluc cells, CellTiter-Fluor viability, 18-24 h; 390,000 tested, 0.16% active; AID 504648; Potency, µM (series often up to 46 µM), without a hit: at the highest dose activity change, negative = cytotoxicity, usual class: inhibitors; further: on the % scale 0 is the no-effect control and ±100 the full control effect
#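 Cytotoxicity counterscreen: CellTiter-Fluor fluorescence was measured in A549 ARE_Fluc cells after 18-24 h of compound exposure in a concentration series. The subsequent BugLite luminescent read reports ARE-luciferase activity.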
# TrxR1 inh – blocks rat thioredoxin reductase 1 | O89049 | recombinant rTrxR1, NADPH fluorescence consumption, selenite substrate | AID 588453 | Potency, µM (doses to about 114 µM), for the others: at the highest dose activity change, negative = inhibition, hits mostly inhibitors | 390,000 tested, 1% active; further: on the % scale 0 is the no-effect control and ±100 the full control effect; nearly all actives have a fitted effect of over 65% in size
# Target sequence (O89049 whole entry, looked up): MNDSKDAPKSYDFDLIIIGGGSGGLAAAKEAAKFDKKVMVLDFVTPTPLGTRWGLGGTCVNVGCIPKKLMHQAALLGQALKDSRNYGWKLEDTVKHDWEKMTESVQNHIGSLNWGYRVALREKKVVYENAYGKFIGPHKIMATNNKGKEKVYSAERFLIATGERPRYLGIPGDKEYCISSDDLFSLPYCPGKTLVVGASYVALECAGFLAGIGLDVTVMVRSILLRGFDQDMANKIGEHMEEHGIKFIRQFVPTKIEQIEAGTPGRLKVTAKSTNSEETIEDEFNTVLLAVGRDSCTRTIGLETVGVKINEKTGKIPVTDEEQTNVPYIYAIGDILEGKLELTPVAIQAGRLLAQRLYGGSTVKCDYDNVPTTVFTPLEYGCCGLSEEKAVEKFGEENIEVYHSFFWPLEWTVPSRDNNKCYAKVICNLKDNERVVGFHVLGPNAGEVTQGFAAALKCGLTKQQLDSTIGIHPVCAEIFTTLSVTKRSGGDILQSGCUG
#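 Rat TrxR1 (90 nM in the dispensed reagent) was pre-reduced with 400 uM NADPH for 5 min at room temperature, then incubated with compound for 15 min. After 400 uM selenite was added, NADPH fluorescence (Ex 340/Em 450 nm) was followed for 8 min.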
# GALK inhibitor – galactokinase (human) inhibition. P51570. Purified GALK, Kinase-Glo residual ATP luminescence. Potency, µM (doses to about 57.5 µM), without a hit: top-dose activity change, negative = inhibition, usual class: inhibitors. 270,000 tested, 0.007% active; further: on the % scale 0 is the no-effect control and ±100 the full control effect
#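 The enzyme phosphorylates galactose (100 uM) using ATP (35 uM); inhibition is detected as higher residual ATP, quantified by bioluminescence after 1 h reaction at room temperature, pH 8.0.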
# TrxR1 substrate – substrates of rat thioredoxin reductase 1 | AID 588456 | purified TrxR1 substrate turnover, NADPH consumption readout | 390,000 tested, 0.01% active | Potency, µM (series often up to 114 µM), without a hit: at the top dose activity change, negative = substrate turnover | O89049; further: on the % scale 0 is the no-effect control and ±100 the full control effect; nearly all actives have a fitted effect of over 50% in size
#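 Rat TrxR1, dispensed at 90 nM, was prereduced with 400 uM NADPH (final) for 5 min at ~22 deg C, then incubated with compound 15 min before 400 uM selenite. A first-read NADPH fluorescence drop versus no-compound background flagged substrates.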
# * = called active by the depositor; ? = inconclusive; . = no result shown; [ ] = dose if it differs, or a comment. This is a sample that favours compounds with a hit; in the whole collection about 3% have one here. The call rests on the fitted dose curve; in most records, active means well fitted curve in the direction sought with a large enough effect; inconclusive means small, poorly fitted or top-dose-only effect, or another doubt; inactive means no such curve, though single readings can be large; an effect the other way counts as inactive or inconclusive. Potency means the concentration at half of the fitted maximal effect.
SMILES,Nrf2 inh,Nrf2 ARE act,A549 tox,TrxR1 inh,GALK inhibitor,TrxR1 substrate
O=C(O)c1ccc(NC2=C(n3nnc4ccccc43)C(=O)c3ccccc3C2=O)cc1,-9%,-1%,-21%,7.1µM*,-1%,-5%
Cc1ccc(Cn2cc(/C=C(/C#N)C(=O)Nc3cccc(Cl)c3)c3ccccc32)cc1,?,-1%,-9%,1%,.,-6%
CCc1c(C)sc(NC(=O)c2noc(C)c2[N+](=O)[O-])c1C#N,8%,13%,-10%,13µM*,-1%,-9%
O=C(O)CC[C@H](NC(=O)c1ccccc1C(=O)O)C(=O)O,.,.,.,0%,.,.
Nc1ncc(S(=O)(=O)Nc2ccc(F)cc2F)cn1,.,-1%,8%,11%[57.1 µM],.,1%[57.1 µM]
CC(C)(C)OC(=O)Cc1nnc(C(C(=O)OCc2ccccc2)c2ccccc2)s1 (stereo not given),8%,.,2%,.,.,.
O=C1NCCCC2c3c(cc(Br)c(O)c3Br)OC12N1CCCCC1 (stereo not given),5%,5%,-1%,25µM*,0%,1%
COc1cccc(CC(=O)Nc2nc(-c3cc(OC)ccc3OC)cs2)c1,-13%,0%,-1%,26%[57.1 µM],1%,-8%[57.1 µM]
Cc1ccc(/C=C2/Sc3ccccc3N(CC(=O)NCC3CCCO3)C2=O)cc1 (stereo not given),3%,0%,-7%,3%,1%,2%
COc1cccc(C#CC2=CC(=O)C[C@H](c3ccc(F)cc3)C2)c1,.,16µM*,.,.,.,.
O=C(COc1cccnc1[N+](=O)[O-])c1ccc(Cl)s1,5%,6%,0%,25µM*,1%,-5%
Brc1cc2c(cc1/C=N/Nc1nc(N3CCCCC3)nc(N3CCCCC3)n1)OCO2,.,.,.,.,1%,.
CC(C)Cc1ccc(C(C)/C=C2/CCC(CN3CCCCC3)C2=O)cc1 (stereo not given),-8%,13µM*,17%,3.5µM*,.,-10%
Cc1ccc(S(=O)(=O)CCC(=O)Oc2ccc3c(C)cc(=O)oc3c2)cc1,-6%,-1%,-5%,71µM*,.,382%
CCCCCOc1ccc(C(=O)CCN2CCOCC2)cc1,?,20µM*,-6%,10µM*,-1%,5%[57.1 µM]
O=C(Cc1ccccc1)Nc1nc(-c2ccc(F)c(F)c2)cs1,-6%,0%,-1%,19%[57.1 µM],2%,0%[57.1 µM]
CCCCn1c(N)c(N(Cc2ccccc2OC)C(=O)C(C)Oc2ccc(Cl)cc2)c(=O)[nH]c1=O (stereo not given),3%,3%,3%,16%,-5%,4%
c1ccc(-n2ncc3c(NC4CCCCCC4)ncnc32)cc1,?,0%,-6%,19%,-1%,9%
Cc1ccc2nc(-c3ccc(C)c(NC(=O)COc4ccccc4Cl)c3)oc2c1,.,.,.,10%,.,1%
CCOc1ccc(NC(=O)N(Cc2c[nH]c3ccccc23)C2CCCCC2)cc1,?,8%,0%,13%,.,3%
COc1cccc(/C(C)=N/NC(=O)c2cc(-c3cccnc3)nc3ccccc23)c1,21µM*,4%,-6%,13%,-2%,-3%
Cc1cccc(NC(=O)CCc2c(C)nc3c(c(C)nn3C(C)(C)C)c2C)c1C,18µM*,0%,-9%,2%,.,1%
COc1cc2oc3ccccc3c(=O)c2cc1OC,7%,10µM*,-1%,?,.,600%[57.1 µM]
COc1ccccc1N1CCN(c2ncnc3c2cnn3C)CC1,.,0%,0%,18%[57.1 µM],.,4%[57.1 µM]
